Laboratory results from the supplement of paper PMC8975748.
Structures can show the parent of a compound that is named as a salt. ± gives the standard deviation of the averaged measurements.

Columns and labels:
[1] = system: Saccharomyces cerevisiae BY4741 SeMeCo community; assay: mean cell size (pixel area) (pixels); higher = larger cells; conditions: 10 µM; 24 h; SM minimal medium
Outline: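 A four-plasmid fluorescent Saccharomyces cerevisiae BY4741 community was tested; each plasmid complements one auxotrophy and carries a fluorescent marker. An overnight preculture at OD600 = 1.0 was diluted to OD600 = 0.3, and 70 µl was added to 384-well plates acoustically predosed with drug (final 10 µM) in SM medium for 24 h. Cells were fixed with paraformaldehyde and imaged by automated confocal microscopy, with analysis in Harmony. Mean cell pixel area per well is averaged over 3 replicates. Same SeMeCo high-content imaging drug screen: Selleck FDA-approved drugs at 10 µM, 24 h in SM medium, 384-well plates, 3 replicates.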

[2] = system: Saccharomyces cerevisiae BY4741 SeMeCo community; assay: z-score of prototroph abundance vs DMSO median; higher = larger share of this subpopulation than in DMSO controls; conditions: 10 µM; 24 h; SM minimal medium; subpopulation (auxotrophy): Prototroph
Outline: (§1)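 Four plasmids, each restoring a single auxotrophy and encoding a distinct fluorescent protein, were carried by a Saccharomyces cerevisiae BY4741 community. After overnight growth to OD600 1.0 and dilution to 0.3, 70 µl per well was grown for 24 h in minimal SM medium on 384-well plates acoustically predosed with library drugs at 10 µM final. Following paraformaldehyde fixation, automated confocal microscopy was used, with single-auxotroph fluorescent strains defining thresholds and autofluorescence correction. Subpopulation abundance was then scored as a z-score against the vehicle-well median.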

[3] = system: Saccharomyces cerevisiae BY4741 SeMeCo community; assay: z-score of subpopulation abundance vs DMSO median, subpopulation auxotrophic for M; higher = larger share of this subpopulation than in DMSO controls; conditions: 10 µM; 24 h; SM minimal medium; subpopulation (auxotrophy): M
Outline: as §1

[4] = system: Saccharomyces cerevisiae BY4741 SeMeCo community; assay: z-score of subpopulation abundance vs DMSO median, subpopulation auxotrophic for L; higher = larger share of this subpopulation than in DMSO controls; conditions: 10 µM; 24 h; SM minimal medium; subpopulation (auxotrophy): L
Outline: as §1

[5] = system: Saccharomyces cerevisiae BY4741 SeMeCo community; assay: z-score of subpopulation abundance vs DMSO median, subpopulation auxotrophic for U; higher = larger share of this subpopulation than in DMSO controls; conditions: 10 µM; 24 h; SM minimal medium; subpopulation (auxotrophy): U
Outline: as §1

[6] = system: Saccharomyces cerevisiae BY4741 SeMeCo community; assay: z-score of subpopulation abundance vs DMSO median, subpopulation auxotrophic for H; higher = larger share of this subpopulation than in DMSO controls; conditions: 10 µM; 24 h; SM minimal medium; subpopulation (auxotrophy): H
Outline: as §1

[7] = system: Saccharomyces cerevisiae BY4741 SeMeCo community; assay: z-score of subpopulation abundance vs DMSO median, subpopulation auxotrophic for LU; higher = larger share of this subpopulation than in DMSO controls; conditions: 10 µM; 24 h; SM minimal medium; subpopulation (auxotrophy): LU
Outline: as §1

[8] = system: Saccharomyces cerevisiae BY4741 SeMeCo community; assay: z-score of subpopulation abundance vs DMSO median, subpopulation auxotrophic for LM; higher = larger share of this subpopulation than in DMSO controls; conditions: 10 µM; 24 h; SM minimal medium; subpopulation (auxotrophy): LM
Outline: as §1

[9] = system: Saccharomyces cerevisiae BY4741 SeMeCo community; assay: z-score of subpopulation abundance vs DMSO median, subpopulation auxotrophic for HM; higher = larger share of this subpopulation than in DMSO controls; conditions: 10 µM; 24 h; SM minimal medium; subpopulation (auxotrophy): HM
Outline: as §1

[10] = system: Saccharomyces cerevisiae BY4741 SeMeCo community; assay: z-score of subpopulation abundance vs DMSO median, subpopulation auxotrophic for UM; higher = larger share of this subpopulation than in DMSO controls; conditions: 10 µM; 24 h; SM minimal medium; subpopulation (auxotrophy): UM
Outline: as §1

[11] = system: Saccharomyces cerevisiae BY4741 SeMeCo community; assay: z-score of subpopulation abundance vs DMSO median, subpopulation auxotrophic for HL; higher = larger share of this subpopulation than in DMSO controls; conditions: 10 µM; 24 h; SM minimal medium; subpopulation (auxotrophy): HL
Outline: as §1

[12] = system: Saccharomyces cerevisiae BY4741 SeMeCo community; assay: z-score of subpopulation abundance vs DMSO median, subpopulation auxotrophic for HLU; higher = larger share of this subpopulation than in DMSO controls; conditions: 10 µM; 24 h; SM minimal medium; subpopulation (auxotrophy): HLU
Outline: as §1

[13] = system: Saccharomyces cerevisiae BY4741 SeMeCo community; assay: z-score of subpopulation abundance vs DMSO median, subpopulation auxotrophic for HLM; higher = larger share of this subpopulation than in DMSO controls; conditions: 10 µM; 24 h; SM minimal medium; subpopulation (auxotrophy): HLM
Outline: as §1

[14] = system: Saccharomyces cerevisiae BY4741 SeMeCo community; assay: z-score of subpopulation abundance vs DMSO median, subpopulation auxotrophic for HUM; higher = larger share of this subpopulation than in DMSO controls; conditions: 10 µM; 24 h; SM minimal medium; subpopulation (auxotrophy): HUM
Outline: as §1

[15] = system: Saccharomyces cerevisiae BY4741 SeMeCo community; assay: z-score of subpopulation abundance vs DMSO median, subpopulation auxotrophic for LUM; higher = larger share of this subpopulation than in DMSO controls; conditions: 10 µM; 24 h; SM minimal medium; subpopulation (auxotrophy): LUM
Outline: as §1

[16] = system: Saccharomyces cerevisiae BY4741 SeMeCo community; assay: z-score of subpopulation abundance vs DMSO median, subpopulation auxotrophic for HU; higher = larger share of this subpopulation than in DMSO controls; conditions: 10 µM; 24 h; SM minimal medium; subpopulation (auxotrophy): HU
Outline: as §1

[17] = system: Saccharomyces cerevisiae BY4741 SeMeCo community; assay: z-score of subpopulation abundance vs DMSO median, subpopulation auxotrophic for HLUM; higher = larger share of this subpopulation than in DMSO controls; conditions: 10 µM; 24 h; SM minimal medium; subpopulation (auxotrophy): HLUM
Outline: as §1

SMILES	mean cell size [1]	z-score of prototroph abundance [2]	z-score of subpopulation abundance [3]	z-score of subpopulation abundance [4]	z-score of subpopulation abundance [5]	z-score of subpopulation abundance [6]	z-score of subpopulation abundance [7]	z-score of subpopulation abundance [8]	z-score of subpopulation abundance [9]	z-score of subpopulation abundance [10]	z-score of subpopulation abundance [11]	z-score of subpopulation abundance [12]	z-score of subpopulation abundance [13]	z-score of subpopulation abundance [14]	z-score of subpopulation abundance [15]	z-score of subpopulation abundance [16]	z-score of subpopulation abundance [17]
C[C@@H](O)[C@H]1C(=O)N2C(C(=O)OCOC(=O)C(C)(C)C)=C(SC3CN(C4=NCCS4)C3)[C@H](C)[C@H]12 [Tebipenem Pivoxil]	12.4 ± 0.16	0.66	-0.17	0	0.02	-0.29	-0.6	0.18	-0.9	-0.27	-0.41	-0.99	-0.55	-0.67	0.09	–	–
CC(C)[N+]1(C)[C@@H]2CC[C@H]1C[C@@H](OC(=O)C(CO)c1ccccc1)C2 (stereo not given in full) [Ipratropium Bromide]	12.4 ± 0.27	0.41	-0.02	0.58	-0.33	-0.17	0.15	0.93	–	-0.31	-0.04	-0.02	-0.71	-0.65	-0.28	-0.22	0.07
Cc1nc(=O)c2cc(CN(C)c3ccc(C(=O)N[C@@H](CCC(=O)O)C(=O)O)s3)ccc2[nH]1 [Raltitrexed]	13.1 ± 0.36	1.91	0.3	-0.42	-1.11	-0.94	-1.62	-0.75	-0.66	-2.8	-0.37	-0.94	-0.97	-1.9	-2.16	-2.1	–
COc1ccc2[nH]c([S@@+]([O-])Cc3ncc(C)c(OC)c3C)nc2c1 [NEXIUM (esomeprazole magnesium)]	12.5 ± 0.14	-0.6	0.2	1.11	-0.8	3.24	0.11	0.3	0.8	-1.82	1.91	1.46	1.32	-0.41	–	0.68	–
CCCN(CCC)CCc1cccc2c1CC(=O)N2 [Ropinirole HCl]	12.4 ± 0.22	-0.81	-0.4	1.95	0.26	-0.16	1.24	0.91	0.44	0.06	0.65	1.05	-0.19	0.58	1.74	0.41	–
O=C(c1ccc(OCCN2CCCCC2)cc1)c1c(-c2ccc(O)cc2)sc2cc(O)ccc12 [Raloxifene HCl]	12.2 ± 0.27	0.44	0.58	1.28	-1.87	0.59	-1.4	1.33	–	-0.85	0.66	-0.29	-0.47	0.06	-0.24	-1.43	-0.56
CCCCCCCCCCCCCCCC[N+](C)(C)C [Cetrimonium Bromide (CTAB)]	10.8 ± 0.24	-15.6	-4.82	-1.79	-1.73	9.21	3.88	3.5	10.1	12.1	–	19.1	50.7	34.1	20.6	12.8	–
C[C@@H](NCCCc1cccc(C(F)(F)F)c1)c1cccc2ccccc12 [Cinacalcet HCl]	12.17 ± 0.037	-0.37	0.31	2.8	-1.21	0.26	0.1	3.33	0.25	-0.3	1.05	-0.17	0.67	-0.21	2.57	-1.71	–
Cn1cc(C(=O)[C@@H]2CCc3[nH]cnc3C2)c2ccccc21 [Ramosetron Hydrochloride]	12.6 ± 0.16	-0.53	0.56	-0.44	0.51	–	0.85	–	0.78	0.33	–	0.86	1.18	-0.01	0.32	-0.53	0.88
CC(C)C(=O)Oc1ccc(CO)cc1[C@H](CCN(C(C)C)C(C)C)c1ccccc1 [Fesoterodine Fumarate]	12.3 ± 0.21	0.94	0	-0.39	0.1	-1.08	-0.25	–	-0.41	-0.82	-0.27	-0.16	-1	-0.72	-0.22	-0.72	-1.13
N[C@@H]1CN(c2c(F)cc3c(=O)c(C(=O)O)cn([C@@H]4C[C@@H]4F)c3c2Cl)CC12CC2 [Sitafloxacin Hydrate]	12.2 ± 0.062	-1.39	0.3	0.29	1.07	–	0.44	–	0.61	–	0.18	0.03	-0.5	0.81	0.98	1.54	-0.03
CCCNC(C)C(=O)Nc1ccccc1C (stereo not given) [Prilocaine]	12.51 ± 0.059	-0.27	-0.72	1	–	0.48	0.36	-0.18	–	-0.84	-0.2	0.3	0.16	-0.22	0.36	0.57	0.52
O=c1[nH]c(=O)n([C@H]2C[C@H](O)[C@@H](CO)O2)cc1/C=C/Br [Brivudine]	12.41 ± 0.042	0.4	0.48	-2.11	–	-2.5	-0.22	-1.47	–	–	-1.84	-0.95	-1.12	-0.74	-0.74	-0.94	-1.13
CC1=Nc2ccc(Cl)cc2S(=O)(=O)N1 [Diazoxide]	12.4 ± 0.1	0.72	-0.76	-0.67	0.16	-0.86	-0.67	–	-0.62	-0.03	-0.72	-0.88	-1.55	-0.41	-0.9	-0.17	-1.32
COc1ccnc(C[S+]([O-])c2nc3cc(OC(F)F)ccc3[nH]2)c1OC (stereo not given) [Pantoprazole sodium]	12.5 ± 0.28	-0.43	0.43	-0.4	-0.3	0.86	-0.65	–	0.29	0.55	-0.43	-0.16	-0.85	0.3	0	0.06	-0.49
